Growth data for 14 compounds are collected here from PubChem BioAssay (NCI).

Assay in all cases: NCI-60 one-dose screen, 48 h (100 = growth as untreated, 0 = no growth, -100 = all killed)
Holding throughout (conditions): 10 µM unless noted

For test [1], the system named is SK-MEL-2 melanoma.
Test [2] relates to EKVX NSCLC.
Test [3] relates to SN12C renal.
Test [4] has as its system UO-31 renal.
For test [5], the system named is TK-10 renal.
Test [6] concerns ACHN renal.
Test [7] concerns CAKI-1 renal.
The subject of test [8] is A498 renal.
Test [9] concerns CCRF-CEM leukemia.
The subject of test [10] is MOLT-4 leukemia.
The subject of test [11] is SR leukemia.
In test [12] the test system is RPMI-8226 leukemia.
The subject of test [13] is OVCAR-8 ovarian.
Test [14] relates to OVCAR-5 ovarian.
Test [15] has as its system OVCAR-4 ovarian.
Test [16] concerns SK-OV-3 ovarian.
Test [17] relates to IGROV1 ovarian.
Test [18] has as its system OVCAR-3 ovarian.
The test system of test [19] is HS 578T breast.
In test [20] the test system is NCI/ADR-RES ovarian.

Structures are written as SMILES. About 83,000 compounds went through this panel and 20% of them were active in at least one assay; those are over-represented in the sample as a whole.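 Assay: single dose, 48 h. Readout: percent growth (0 = no net growth; negative = cell death). Active: <10.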 Values without a mark were called inactive. Calls of active or inactive are those of the source.

On to `Fc1ccc(Cc2ccc(F)cc2)cc1`, for which the growth in test [1] was 111%; in test [2] it was 105%; in test [3], 95.7%; in test [4] it was 79.7%; in test [5] it was 101%; in [6], 104%. Besides, the growth is 94.8% in test [7]; 99.7% in test [8]; 107% in [9]; 94.5% in test [10]; 116% in [11]; 108% in test [12]. Besides, the growth in [13] was 108%; in [14] it was 102%; in [15], 101%; in test [16] it was 107%; in [17], 102%; in test [18], 112%. In addition, the growth in test [19] is 114%; in [20], 101%.
Consider `COc1ccc(C2c3ccc4ccccc4c3Oc3ncnc(N)c32)cc1` (stereo not given), for which the growth in test [1] was 71.9%; in [2] it was 45.9%; in [3], 96%; in test [4], 55.9%; in test [5], 113%; in test [6] it was 81.3%. For the same compound, the growth in test [7] is 50%; in test [8], 75.2%; in test [9] it was 89.2%; in test [10] it was 83.4%; in [11], 46%; in [12], 86%. In addition, the growth was 92.8% in test [13]; 97.9% in [14]; 89% in test [15]; 62.1% in test [16]; 64.3% in [17]; 88% in test [18]. In addition, the growth is 82.2% in [19] and 74.7% in test [20].
Consider `c1ccc2c(Nc3cccc4ccccc34)cccc2c1`, for which the growth was 38.6% in [1]; 78.1% in test [2]; 58.8% in [3]; 41.3% in test [4]; 81.3% in test [5]; 79.1% in test [6]. The growth in test [7] is 40.3%; in test [8] it was 81.2%; in test [9], 59.8%; in test [10], 30.5%; in test [11], 31.6%; in test [12] it was 68.3%. The growth in [13] is 65.7%; in test [14] it was 103%; in test [15], 86%; in test [16], 59.5%; in test [17], 56.8%; in [18] it was 43.8%. Further, the values for the growth in test [19] and in test [20] were 62.6% and 29.8%, respectively.
As to `CN(C)c1ccc(/C=C\C2=[N+](C)c3ccccc3C2(C)C)cc1`, the growth in [1] is -3.85% (active); in test [2], 8.84% (active); in test [3], -1.45% (active); in test [4], 55%; in [5] it was 27.8%; in [6], 4.49% (active). The growth in test [7] was 13.4%; in test [8], 48.2%; in test [9], 14.6%; in test [10], 15.7%; in test [11] it was 25%; in test [12], 66.5%. The growth was 20.8% in [13]; 27.9% in [14]; 35.5% in test [15]; -11.6% (active) in [16]; 9.25% (active) in test [17]; -9.9% (active) in test [18]. In addition, the growth was 9.83% (active) in test [19] and 84.1% in test [20].
As for `C=C1CC[C@@H]2[C@](C)(COC(C)=O)[C@H](OC(C)=O)CC[C@@]2(C)[C@@H]1CC(NCc1ccc(F)cc1)C1=CCOC1=O` (stereo not given in full), the growth in test [1] was 73.2%; in test [2] it was 50%; in [3], 46.2%; in test [4] it was 31.3%; in test [5] it was 66.6%; in test [6], 50.9%. In addition, the growth is 46% in [7]; 51.7% in test [8]; 9.18% (active) in test [9]; -0.37% (active) in test [10]; 7.69% (active) in test [11]; 1.27% (active) in [12]. The growth in [13] was 18.6%; in [14], 99%; in [15], 30.9%; in test [16], 94.3%; in test [17] it was 48.3%; in test [18], 23.7%. Also, the growth was 72.5% in test [19] and 28.3% in [20].
Take `COc1cc(/C=N\NC(=O)CN2CCN(c3cc4c(cc3F)c(=O)c(C(=O)N/N=C/c3ccc(O)c(OC)c3)cn4C3CC3)CC2)ccc1O`: the growth was 68% in test [1]; 84.3% in test [2]; 53.4% in [3]; 76.7% in test [4]; 91.7% in test [5]; 99.2% in test [6]. Further, the growth in [7] is 82.8%; in test [8] it was 85.3%; in test [9], 18.9%; in test [10], 5.76% (active); in test [11], 33.9%; in test [12], 31.2%. In addition, the growth is 61.7% in test [13]; 98.2% in test [14]; 47.8% in [15]; 106% in test [16]; 63.7% in [17]; 14.4% in test [18]. The growth is 63.5% in [19] and 99.9% in test [20].
For the compound `COc1cccc(-c2nc3sccn3c2-c2ccnc(NCCCNS(=O)(=O)c3ccccc3)c2)c1`, the growth is 27.4% in test [1]; 42.7% in test [2]; 31.4% in test [3]; 9.36% (active) in test [4]; 88.2% in test [5]; 26.9% in [6]. In addition, the growth in test [7] is 27.8%; in test [8] it was 57.9%; in [9], 12.3%; in test [10], 14.1%; in test [11], 53.7%; in [12], -17.4% (active). The growth is 17.6% in test [13]; 92% in test [14]; 27.6% in [15]; 79.2% in test [16]; 39.6% in test [17]; 38.7% in test [18]. Besides, the results for the growth in test [19] and in test [20] were 66.8% and 12.7%, respectively.
For `CNCc1cccc2c1OCCOCCOCCN(C)S(=O)(=O)c1ccc(cc1)-c1cnc(N)c(n1)C(=O)N2`, the growth is 56.7% in test [1]; 43.6% in test [2]; 37% in test [3]; 36.5% in [4]; 53.3% in test [5]; 22.1% in test [6]. The growth in test [7] is 44.6%; in test [8], 36.7%; in test [9] it was -23.6% (active); in test [10], 0.352% (active); in test [11] it was -35% (active); in [12], 44.6%. The growth in test [13] was 52.9%; in [14], 160%; in test [15], 72.8%; in [16], 19.4%; in [17], 42.5%; in [18] it was 42.8%. For the same compound, the growth is 56.9% in test [19] and 80.1% in test [20].
In the case of `COc1cc(C#N)cc(OC)c1OCCN(CCOc1c(OC)cc(C#N)cc1OC)S(=O)(=O)c1ccc(C)cc1`, the growth in test [1] was 75%; in test [2] it was 108%; in test [3], 111%; in [4], 45.5%; in test [5], 140%; in test [6] it was 97.5%. Besides, the growth in test [7] is 109%; in [8] it was 107%; in [9], 103%; in test [10], 97.6%; in test [11], 106%; in test [12], 90.6%. The growth in test [13] was 54.1%; in test [14], 108%; in test [15], 107%; in test [16] it was 119%; in [17], 77.3%; in test [18], 118%. Besides, the growth was 99% in [19] and 95.9% in test [20].
In the case of `CC(=O)C1=C(O)C=C2Oc3c(C(=O)/C=C/c4cc(C(F)(F)F)cc(C(F)(F)F)c4)c(O)c(C)c(O)c3[C@]2(C)C1=O`, the growth in [1] was -49.7% (active); in test [2] it was -33.9% (active); in test [3], -34.1% (active); in [4], -31.4% (active); in [5] it was -32.5% (active); in test [6] it was -75.7% (active). The growth in test [7] is 5.35% (active); in test [8] it was -87.7% (active); in test [9], -18.1% (active); in [10], -14.1% (active); in [11], -29.3% (active); in [12], -18.8% (active). Besides, the growth in test [13] is -29.1% (active); in test [14], -6.52% (active); in test [15] it was 12.5%; in test [16], -32.9% (active); in [17], -6.87% (active); in test [18], -50.5% (active). In addition, the results for the growth in [19] and in test [20] were -12.2% (active) and -48.2% (active), respectively.
In the case of `COc1ccc(CCN2CC=Cn3c2nc2ccccc2c3=O)cc1`, the growth in [1] is 46.5%; in [2], 64.9%; in [3], 32.6%; in [4], 35.2%; in test [5], 77.6%; in [6] it was 26.7%. Moreover, the growth was 26.9% in test [7]; -7.45% (active) in test [8]; 18.7% in [9]; 19% in test [10]; 22.1% in test [11]; 21.4% in test [12]. In addition, the growth in test [13] is 22.2%; in test [14] it was 45%; in test [15], 41.6%; in test [16], 59.8%; in test [17] it was 32.2%; in test [18], -1.6% (active). The growth in test [19] was 37.9%; in test [20], 15%.
Regarding `O=C1c2ccccc2-c2nccc3cc(Cl)nc1c23`, the growth was 22.2% in test [1]; -17.3% (active) in [2]; -30.7% (active) in [3]; -18.5% (active) in test [4]; 61.1% in test [5]; -46.4% (active) in test [6]. The growth in test [7] is 32.9%; in [8], 90.2%; in [9] it was 19.4%; in [10], 26%; in test [11] it was -27.8% (active); in [12] it was 4.08% (active). Besides, the growth in test [13] is 51.1%; in test [14] it was 96.5%; in [15], -96.4% (active); in test [16] it was 97.5%; in [17] it was 0.315% (active); in test [18], -87.3% (active). In addition, the growth in test [19] was -7.62% (active); in test [20], 69%.
`CC1=NNC(=O)C1C` (stereo not given): the growth in test [1] is 99.8%; in test [2], 102%; in test [3], 96.1%; in [4], 88.2%; in [5], 377%; in test [6], 103%. In addition, the growth in test [7] is 81.5%; in [8], 88.6%; in test [9] it was 97.1%; in test [10], 145%; in test [11] it was 121%; in test [12], 73.1%. Moreover, the growth in test [13] is 83.3%; in test [14], 122%; in [15], 128%; in [16], 101%; in test [17] it was 106%; in test [18], 109%. Further, the growth in [19] was 90.8%; in test [20] it was 105%.
`COc1ccc(/C=C2\CN(C(=O)CCN3CCC(=NO)CC3)C/C(=C\c3ccc(OC)cc3)C2=O)cc1`: the growth was 89.4% in test [1]; 28% in test [2]; -52% (active) in [3]; -87.7% (active) in test [4]; 21.5% in test [5]; -41.7% (active) in test [6]. For the same compound, the growth in [7] was 11.3%; in [8], 36.1%; in test [9], 0.63% (active); in test [10], 0.493% (active); in [11], 2.16% (active); in test [12], -11.1% (active). For the same compound, the growth in [13] was 19.6%; in [14], -4.94% (active); in test [15] it was 28.2%; in test [16], 68%; in test [17], -14.1% (active); in [18] it was 6.9% (active). For the same compound, the growth in test [19] is 6.95% (active); in [20], 11.3%.
